# From PubChem BioAssay
# An excerpt weighted towards active compounds, which were near 27% of everything screened.
# CYP2C19 inhib = blockers of cytochrome P450 2C19 activity – biochemical, luminescence, ADME assay, primary screen. P33261. CYP2C19 Supersomes, luciferin-H EGE luminescence, 30 min. inhibition, % at 5 µM. 96,000 tested, 21% active. AID 778, 2007;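 active = CYP2C19 inhibition above a set limit at 5 µM in the primary screen, cut at about 50% in these data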;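 also: plate controls were negative control wells for no effect and 2.5 mM tranylcypromine positive control for full effect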
# CYP2C9 act = human CYP2C9 activators, primary screen, biochemical, luminescence. recombinant CYP2C9, luciferin-H conversion; stronger effect = higher value; factor 1 = untreated enzyme, 0 = blocked. 96,000 tested, 1.4% active. AID 1024, 2008. Cytochrome P450 2C9 (Homo sapiens), P11712. activation factor at 5 µM;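 active = activation factor of 2 or more for CYP2C9 at a 5 µM dose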;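 also: 0 = sulfaphenazole-blocked wells and 1 = vehicle-only wells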
# EphB4 antag = EphB4-ephrin-B2 interaction antagonists, primary screen, biochemical, TNYL-RAW peptide probe, fluorescence polarization; Ephrin type-B receptor 4 (Homo sapiens), P54760; EphB4 LBD / TNYL-RAW-Alexa532 peptide; inhibition, % at 7 µM; 97,000 tested, 0.15% active; AID 720, 2007;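 active = inhibition above the screen-wide mean inhibition plus 3 SD, cut at about 15% in these data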;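 also: 0% = DMSO wells and 100% = excess unlabeled TNYL-RAW peptide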
# Target sequence (P54760 whole entry, looked up, the tested form may be a part): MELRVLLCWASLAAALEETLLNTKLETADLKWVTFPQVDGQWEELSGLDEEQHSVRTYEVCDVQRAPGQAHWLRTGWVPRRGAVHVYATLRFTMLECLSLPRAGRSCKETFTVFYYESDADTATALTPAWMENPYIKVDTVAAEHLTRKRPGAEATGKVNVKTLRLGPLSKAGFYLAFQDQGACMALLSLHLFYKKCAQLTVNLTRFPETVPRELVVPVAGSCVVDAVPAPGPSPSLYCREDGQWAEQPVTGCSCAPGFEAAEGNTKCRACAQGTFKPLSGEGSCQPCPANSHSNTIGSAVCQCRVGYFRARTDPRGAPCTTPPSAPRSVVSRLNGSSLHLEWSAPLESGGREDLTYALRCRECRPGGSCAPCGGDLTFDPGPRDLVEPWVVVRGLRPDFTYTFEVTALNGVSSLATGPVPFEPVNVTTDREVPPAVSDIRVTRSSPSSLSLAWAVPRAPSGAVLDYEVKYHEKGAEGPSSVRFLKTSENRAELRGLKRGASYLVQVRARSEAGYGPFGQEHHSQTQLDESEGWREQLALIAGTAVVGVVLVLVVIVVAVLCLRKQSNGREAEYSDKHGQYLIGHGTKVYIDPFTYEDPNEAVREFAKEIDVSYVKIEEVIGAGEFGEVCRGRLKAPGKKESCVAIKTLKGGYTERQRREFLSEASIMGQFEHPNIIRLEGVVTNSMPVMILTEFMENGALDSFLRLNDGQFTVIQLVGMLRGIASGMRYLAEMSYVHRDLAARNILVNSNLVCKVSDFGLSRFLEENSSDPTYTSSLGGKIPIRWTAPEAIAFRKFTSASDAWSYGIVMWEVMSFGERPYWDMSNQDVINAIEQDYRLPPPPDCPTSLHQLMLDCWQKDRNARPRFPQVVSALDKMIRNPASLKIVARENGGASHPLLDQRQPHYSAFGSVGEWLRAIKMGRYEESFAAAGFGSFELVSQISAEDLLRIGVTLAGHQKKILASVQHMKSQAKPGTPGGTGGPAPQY
# CYP2C9 inhib = blockers of cytochrome P450 2C9 activity – biochemical, luminescence, ADME assay, primary screen; P11712; CYP2C9 Supersomes, luciferin-H conversion; inhibition, % at 5 µM; 96,000 tested, 20% active; AID 777, 2007;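 active = blocking of liver enzyme CYP2C9 beyond about 50% at 5 µM, limit read from the data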
# CYP2C19 activ = human CYP2C19 activators, primary screen, biochemical, luminescence; Cytochrome P450 2C19 (Homo sapiens), P33261; recombinant CYP2C19, luciferin-H EGE luminescence; stronger effect = higher value; 0 = fully inhibited enzyme, 1 = untreated enzyme; activation factor at 5 µM; 96,000 tested, under 10 active;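 active = activation factor of at least 2 at 5 µM in the primary screen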;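 also: 0 = wells with 2.5 mM tranylcypromine and 1 = vehicle-only wells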
# * marks the source's active call; other numbers are inactive results; x = no result shown.
SMILES,CYP2C19 inhib,CYP2C9 act,EphB4 antag,CYP2C9 inhib,CYP2C19 activ
Cc1nn(C)c(C)c1S(=O)(=O)N1CCC(C(=O)NC2CCCc3ccccc32)CC1 (stereo unspecified),-1,1.8,-3,-80,1
Cc1ccc2c(c1)N(CCC(=O)NC(C)C)C(=O)CO2,15,1.2,7,-22,0.9
CN(C)c1ccc(NC(=O)CSc2nc(N)c(C(=O)Nc3ccc(N(C)C)cc3)s2)cc1,28,0.7,-3,33,0.7
CN(C)CCN(C)Cc1ccc2c(c1)Cc1ccccc1-2,2,1.1,x,-6,1
C=CCOc1ccc(/C(O)=C2\C(=O)C(=O)N(CCOC)C2c2cccnc2)cc1 (stereo unspecified),-1,0.9,1,7,1
O=C(CN1C(=O)CCS(=O)(=O)c2ccccc21)NCc1ccccc1,x,x,5,x,x
COC(=O)c1cc(OC)c(OC)cc1NC(=O)Nc1ccc(OC)cc1OC,68*,0.2,-9,84*,0.3
O=C(Nc1cccc(C(F)(F)F)c1)c1cccnc1N1CCN(c2ccccc2)CC1,58*,0.5,2,49,0.4
COc1ccc(OC)c(C2=NOC(C(=O)NCC3CCCO3)C2)c1 (stereo unspecified),34,2.3*,-4,-133,0.7
O=C(O)/C=C\C(=O)Nc1ccccc1C#Cc1ccc(Br)cc1,-3,0.1,-3,87*,1
CCCn1c(SCC(=O)Nc2nccs2)nnc1-c1cccnc1,59*,1,-1,-1,0.4
O=C(Nc1ccc(Cl)cc1)c1cccs1,20,1,8,-4,0.8
CC(=O)OCC(=O)NCc1ccc2c(c1)OCO2,5,1,1,-3,0.9
COc1cc(NC(=O)c2ccco2)c(OC)cc1NC(=O)CCC(=O)Nc1cccc(C)c1C,20,0.7,3,35,0.8
COc1ccc(C(C(=O)Nc2ccc(C(C)C)cc2)N(C)C(=O)CNC(C)=O)cc1 (stereo unspecified),24,0.7,2,33,0.8
CN(C)c1ccc(C2N(c3ccc(F)cc3)C(=O)C3CCCN32)cc1 (stereo unspecified),36,0.7,3,30,0.6
CC(C)n1c(SCC(=O)Nc2ccc3c(c2)OCO3)nc2c1c(=O)n(C)c(=O)n2C,31,0.4,-3,55*,0.7
Cc1nnc(SCCn2c(Br)nc3c2c(=O)n(C)c(=O)n3C)s1,80*,0.9,11,8,0.2
O=C(Nc1nc(-c2nc3ccccc3s2)cs1)C1CC1,51*,0.8,x,19,0.5
Cc1occc1-c1nnc(SCC(=O)N2CCOCC2)o1,0,1.1,1,-8,1
CN1/C(=C\C=Nc2ccccc2)C(C)(C)c2ccccc21,1,1,0,1,1
CCOc1cc(C2C(C#N)=C(N)Oc3n[nH]c(-c4ccccc4)c32)ccc1O (stereo unspecified),71*,0.1,5,94*,0.3
CCCCC(=O)Nc1cccc(-c2nnc(-c3ccccc3)o2)c1,52*,0.3,-8,75*,0.5
CCN(CC)C(=O)c1ccc(NS(=O)(=O)c2ccccc2)cc1,82*,0.2,2,77*,0.2
O=C(NCc1ccc2c(c1)OCO2)c1cccc(C(=O)NCc2ccc3c(c2)OCO3)c1,8,0.9,2,11,0.9
SMILES,CYP2C19 inhib,CYP2C9 act,EphB4 antag,CYP2C9 inhib,CYP2C19 activ
C=CCOC(=O)C(C#N)c1nc2ccccc2nc1N1CCN(Cc2ccccc2)CC1 (stereo unspecified),57*,0.4,x,64*,0.4
COc1ccc(N2CCN(CCNC(=O)Nc3ccc(Cl)cc3)CC2)cc1,10,0.5,-5,47,0.9
Cc1n[nH]c(C)c1C(=O)CC1(O)C(=O)N(CCc2ccccc2)c2ccc(Br)cc21 (stereo unspecified),56*,0.3,0,66*,0.4
Cn1c(SCC(=O)n2c3c(c4ccccc42)CCCC3)nnc1-c1ccccc1,69*,2*,-9,-100,0.3
CC1CN(C(=O)CSc2nnc(-c3ccncc3)n2-c2ccccc2)CC(C)O1 (stereo unspecified),76*,0.8,-7,24,0.2
CC1CCCC(NC(=O)C2CCN(S(=O)(=O)N3CCC4(CC3)OCCO4)CC2)C1C (stereo unspecified),46,0.8,-6,21,0.5
COc1cc(OC)c(NC(=O)c2c(-c3ccccc3)noc2C)cc1Cl,0,0.7,3,26,1
COc1cc(Cl)c(S(=O)(=O)NCCCN2CCOCC2)cc1Cl,46,1.9,3,-90,0.5
COc1cccc(CNC(=O)Cn2cc3c(n2)CCCCC3)c1,92*,2.4*,x,-140,0.1
C=CCOc1ccc(C2C(C#N)=C(N)N(Nc3ccccc3)C3=C2C(=O)CC(C)(C)C3)cc1OC (stereo unspecified),15,0.5,-8,46,0.9
COc1ccc(CCNc2nc(-c3cccnc3)cs2)cc1OC,84*,0.9,7,10,0.2
Cc1ccccc1-n1c(C)nnc1SCc1nc2ccccc2s1,76*,0.8,-7,22,0.2
Cc1ccc(Cn2nnc3c(=O)[nH]c(C4CCN(C(=O)c5cccs5)CC4)nc32)cc1,45,0.3,-5,72*,0.5
COCc1nc2sc(C)c(C)c2c(=O)[nH]1,x,x,-9,x,x
Cc1ccc(-n2nnnc2SCC(=O)NC(=O)Nc2ccc3c(c2)OCCO3)cc1,16,0.7,-4,33,0.8
CCCN1C(=O)C(O)(C/C(C)=N/O)c2ccccc21 (stereo unspecified),1,1,5,0,1
CCOC(=O)c1[nH]c(C)c(C(=O)OCC(=O)N2CCCCC2C)c1C (stereo unspecified),23,0.3,-3,72*,0.8
O=C(CSc1n[nH]c(-c2ccccc2Br)n1)NC(=O)NCc1ccco1,36,0.4,x,59*,0.6
COc1ccccc1N1CCN(S(=O)(=O)c2ccc(F)cc2)CC1,91*,0.2,0,82*,0.1
O=C1c2ccccc2C(=O)N1CSc1nnc2c3ccccc3n(CCc3ccccc3)c2n1,31,0.6,-3,40,0.7
Cn1c(COc2ccccc2)nnc1SCCC(=O)Nc1ccccc1,74*,0.1,-11,88*,0.3
CCc1nnc(NCC(=O)N2CCc3ccccc32)s1,48,0.4,-12,60*,0.5
O=C(Nc1ccc2ccccc2c1)N1CCN(c2ncccc2C(F)(F)F)CC1,70*,1.6,2,-65,0.3
O=c1c2c(-c3ccco3)csc2nc(SCc2cn3cccnc3n2)n1-c1ccccc1,53*,0,-5,97*,0.5
O=C(O)C1SCCN1S(=O)(=O)c1ccc2ccccc2c1 (stereo unspecified),x,x,-4,x,x
COc1ccc(OC)c(NC(=O)CSc2nnc(CNc3ccc(F)cc3)o2)c1,56*,1,-5,1,0.4
